Source: PubChem BioAssay (NCATS)
Records with an inconclusive call do not appear. The source made the active and inactive calls. Calls follow the shape of the dose curve; as a rule, active = well fitted curve in the direction sought with a large enough effect; inconclusive = small, poorly fitted or top-dose-only effect, or another doubt; inactive = no such curve, though single readings can be large; an effect the other way counts as inactive or inconclusive.

Legend:
CRL-7250 = normal cell line; assay: Cytotoxic Profiling of Annotated Libraries Using Quantitative High-Throughput Screening (AID 1296008); settings: Five cell lines viability, CellTiter-Glo ATP luminescence, 48-72 h; max response: stronger effect = lower value; also: nearly all actives have a fitted effect of over 60% in size; as to max response: % is scaled to controls: 0 for no effect and ±100 for the full control effect
How it was run: (§1)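 Compounds were pin-transferred onto cells and incubated 48 or 72 hr at 37 degree Celsius, 95% humidity. CellTiter-Glo was added, plates sat 10 min at room temperature, then ATP-coupled luminescence was imaged as the viability read-out.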

HaCat [1] = assay: as above; settings: Five cell lines viability, CellTiter-Glo ATP luminescence, 48-72 h; max response: stronger effect = lower value
How it was run: as §1

KB-3-1 = assay: as above; settings: Five cell lines viability, CellTiter-Glo ATP luminescence, 48-72 h; max response: stronger effect = lower value
How it was run: as §1

NIH3T3 [2] = assay: as above; settings: Five cell lines viability, CellTiter-Glo ATP luminescence, 48-72 h; max response: stronger effect = lower value
How it was run: as §1

HACAT [3] = assay: qHTS assay to identify novel small-molecules to repurpose for Merkel cell carcinoma treatment (AID 1296009); settings: MCC and control cell lines, CellTiter-Glo viability, 72 h; at 44.8 µM (top of the series) unless noted; also: nearly all actives have a fitted effect of over 60% in size
How it was run: (§2)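 Cells exposed to NPC (8-point) and MIPE (11-point) compound dilutions for 72 hr at 37 degree celsius; viability read by CellTiter-Glo luminescence, normalized to no-cell and DMSO in-plate controls.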

C33A = assay: Primary qHTS to identify gynecologic anti-cancer compounds using libraries of approved drugs and bioactive compounds (AID 1345084); settings: Gynecologic cancer cell panel viability, ATPlite luminescence, 48 h; series mostly up to 57.5 µM; also: % is scaled to controls: 0 for no effect and ±100 for the full control effect; nearly all actives have a fitted effect of over 55% in size
How it was run: (§3)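 Cytotoxicity screen measuring ATP content by luciferase luminescence. Each compound is applied at five concentrations for 48 h at 37 C with 5% CO2.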

CAOV3 = assay: as above; settings: Gynecologic cancer cell panel viability, ATPlite luminescence, 48 h; series mostly up to 57.5 µM
How it was run: as §3

CASKI = assay: as above; settings: Gynecologic cancer cell panel viability, ATPlite luminescence, 48 h; series mostly up to 57.5 µM
How it was run: as §3

Es-2 = assay: as above; settings: Gynecologic cancer cell panel viability, ATPlite luminescence, 48 h; series mostly up to 57.5 µM
How it was run: as §3

HeLa = assay: as above; settings: Gynecologic cancer cell panel viability, ATPlite luminescence, 48 h; series mostly up to 57.5 µM
How it was run: as §3

Hek293T = assay: as above; settings: Gynecologic cancer cell panel viability, ATPlite luminescence, 48 h, control line for the selectivity index; series mostly up to 57.5 µM
How it was run: as §3

JEG-3 = assay: as above; settings: Gynecologic cancer cell panel viability, ATPlite luminescence, 48 h; series mostly up to 57.5 µM
How it was run: as §3

PA-1 = assay: as above; settings: Gynecologic cancer cell panel viability, ATPlite luminescence, 48 h; series mostly up to 57.5 µM
How it was run: as §3

OV90 = assay: as above; settings: Gynecologic cancer cell panel viability, ATPlite luminescence, 48 h; series mostly up to 57.5 µM
How it was run: as §3

NIH3T3 [4] = assay: qHTS assay to identify novel small-molecules to repurpose for Merkel cell carcinoma treatment (AID 1296009); settings: MCC and control cell lines, CellTiter-Glo viability, 72 h; series mostly up to 44.8 µM; also: nearly all actives have a fitted effect of over 60% in size
How it was run: as §2

Cc1nc2cc(C(=O)NCc3ccccn3)nn2c(C)c1Cc1cccc(Cl)c1
inactive: outcome (CRL-7250) | outcome (HaCat [1]) | max response (KB-3-1) -9.98% | max response (NIH3T3 [2]) 3.03% | outcome (HACAT [3]) | Potency (C33A) | Potency (CAOV3) | Potency (CASKI) | Potency (Es-2) | Potency (HeLa) | Potency (Hek293T) | Potency (JEG-3) | Potency (PA-1)

C=C1CCC[C@]2(C)CC/C(=C(/CO)C(=O)OC)C[C@@H]12
inactive: max response (CRL-7250) -7.08% | outcome (HaCat [1]) | max response (KB-3-1) -2.83% | max response (NIH3T3 [2]) 2.53% | outcome (HACAT [3]) | Potency (C33A) | Potency (CASKI) | Potency (Es-2) | Potency (HeLa) | Potency (Hek293T) | Potency (JEG-3) | Potency (OV90) | Potency (PA-1)

CC(C)[C@@H](c1ccc(C(F)(F)F)cc1CN(Cc1cc(C(F)(F)F)cc(C(F)(F)F)c1)c1nnn(C)n1)N1CCC(C(=O)O)CC1
inactive: max response (CRL-7250) -8.05% | outcome (HaCat [1]) | max response (KB-3-1) -11.9% | max response (NIH3T3 [2]) 4.8% | outcome (HACAT [3]) | Potency (C33A) | Potency (CASKI) | Potency (Es-2) | Potency (HeLa) | Potency (Hek293T) | Potency (JEG-3) | Potency (OV90) | Potency (PA-1)

CCC/C=C/C(=O)O[C@H]1CC(C)(C)CC2[C@@]13[C@H](O)C[C@]1(C)[C@@]2(CCC2[C@@]4(C)CC[C@H](O[C@@H]5O[C@H](C(=O)O)[C@@H](O)[C@H](O[C@@H]6O[C@H](CO)[C@H](O)[C@H](O)[C@H]6O[C@@H]6O[C@@H](C)[C@H](O)[C@@H](O)[C@H]6O[C@@H]6OC[C@](O)(CO)[C@H]6O)[C@H]5O[C@@H]5O[C@H](CO)[C@H](O)[C@H](O)[C@H]5O)C(C)(C)C4CC[C@]21C)O[C@H]3O (stereo partly drawn)
inactive: outcome (CRL-7250) | outcome (HaCat [1]) | outcome (KB-3-1) | max response (NIH3T3 [2]) 3.59% | outcome (HACAT [3]) inactive [at 9.27 µM] | activity change, negative = cytotoxicity (C33A) 1.29% [at 6.55 µM] | activity change, negative = cytotoxicity (CAOV3) -15.9% [at 6.55 µM] | activity change, negative = cytotoxicity (CASKI) -0.213% [at 6.55 µM] | activity change, negative = cytotoxicity (Es-2) 3.48% [at 6.55 µM] | activity change, negative = cytotoxicity (HeLa) 4.5% [at 6.55 µM] | activity change, negative = cytotoxicity (Hek293T) -25.4% [at 6.55 µM] | activity change, negative = cytotoxicity (JEG-3) 15.7% [at 6.55 µM] | activity change, negative = cytotoxicity (PA-1) -0.263% [at 6.55 µM]

COC1C=C(C)C(O)(CO)C2(C)CCCC(C)(C)C12 (stereo not drawn)
inactive: outcome (CRL-7250) | outcome (HaCat [1]) | max response (KB-3-1) 2.43% | max response (NIH3T3 [2]) -0.263% | outcome (HACAT [3]) | Potency (C33A) | Potency (CAOV3) | Potency (CASKI) | Potency (Es-2) | Potency (HeLa) | Potency (Hek293T) | Potency (JEG-3) | Potency (OV90) | Potency (PA-1)

CCNC1(C(N)=O)CCN(c2ncnc3c2nc(-c2ccccc2Cl)n3-c2ccc(Cl)cc2)CC1
inactive: outcome (CRL-7250) | outcome (HaCat [1]) | max response (KB-3-1) 6.15% | max response (NIH3T3 [2]) -1.7% | outcome (HACAT [3]) | Potency (C33A) | Potency (CAOV3) | Potency (CASKI) | Potency (Es-2) | Potency (HeLa) | Potency (Hek293T) | Potency (OV90) | Potency (PA-1)

O=C(c1ccc(OC(F)F)c(C#Cc2ccccn2)c1)N1Cc2cccnc2C1
inactive: max response (CRL-7250) 4.31% | outcome (HaCat [1]) | max response (KB-3-1) -1.9% | max response (NIH3T3 [2]) 3.1% | outcome (HACAT [3]) | Potency (C33A) | Potency (CAOV3) | Potency (CASKI) | Potency (Hek293T) | Potency (JEG-3) | Potency (OV90)

C=CCCN1CCC2(CC1)CN(C(=O)c1c(F)cccc1F)c1ccc(Cl)cc12
inactive: outcome (CRL-7250) | max response (HaCat [1]) -0.627% | outcome (KB-3-1) | outcome (NIH3T3 [2]) | Potency (NIH3T3 [4]) | Potency (C33A) | Potency (CAOV3) | Potency (CASKI) | Potency (Es-2) | Potency (HeLa) | Potency (Hek293T) | Potency (JEG-3) | Potency (OV90) | Potency (PA-1)

CN1CCc2cc3c(cc2C(=O)Cc2cc4c(cc2C1)OCO4)OCO3
inactive: outcome (CRL-7250) | max response (HaCat [1]) -8.11% | outcome (KB-3-1) | outcome (NIH3T3 [2]) | Potency (NIH3T3 [4]) | Potency (C33A) | Potency (CAOV3) | Potency (CASKI) | Potency (Es-2) | Potency (HeLa) | Potency (Hek293T) | Potency (JEG-3) | Potency (OV90) | Potency (PA-1)

Nc1c(S(=O)(=O)c2ccccc2)c2nc3ccccc3nc2n1-c1ccc(F)cc1
inactive: max response (CRL-7250) 2.31% | max response (HaCat [1]) -0.67% | max response (KB-3-1) 9.53% | outcome (NIH3T3 [2]) | Potency (NIH3T3 [4]) | Potency (C33A) | Potency (CAOV3) | Potency (CASKI) | Potency (Es-2) | Potency (HeLa) | Potency (Hek293T) | Potency (JEG-3) | Potency (OV90) | Potency (PA-1)

CO[C@H]1O[C@@H]2O[C@@]3(C)CCC4[C@H](C)CCC([C@H]1C)[C@]42OO3 (stereo partly drawn)
inactive: outcome (CRL-7250) | max response (HaCat [1]) -12.1% | outcome (KB-3-1) | outcome (NIH3T3 [2]) | Potency (NIH3T3 [4]) | Potency (C33A) | Potency (CAOV3) | Potency (CASKI) | Potency (Es-2) | Potency (HeLa) | Potency (Hek293T) | Potency (JEG-3) | Potency (OV90) | Potency (PA-1)

COCC(c1ccc(C(F)(F)F)cc1)N1CCN(C2(C)CCN(C(=O)c3c(C)ncnc3C)CC2)CC1C (stereo not drawn)
inactive: max response (CRL-7250) 4.87% | max response (HaCat [1]) -10.9% | max response (KB-3-1) 8.07% | outcome (NIH3T3 [2]) | Potency (NIH3T3 [4]) | Potency (C33A) | Potency (CAOV3) | Potency (CASKI) | Potency (Es-2) | Potency (HeLa) | Potency (Hek293T) | Potency (JEG-3) | Potency (OV90) | Potency (PA-1)

O=C(NCC1(N2CCN(c3ccccc3)CC2)CCOCC1)c1cccnc1Sc1ccccc1
inactive: outcome (CRL-7250) | max response (HaCat [1]) -2.8% | max response (KB-3-1) 1.24% | outcome (NIH3T3 [2]) | Potency (NIH3T3 [4]) | Potency (C33A) | Potency (CAOV3) | Potency (CASKI) | Potency (Es-2) | Potency (HeLa) | Potency (Hek293T) | Potency (JEG-3) | Potency (OV90) | Potency (PA-1)

O=C(N[C@H]1CCN(C(=O)c2cc(C(F)(F)F)cc(C(F)(F)F)c2)[C@H](Cc2ccc(Cl)cc2)C1)c1ccnc2ccccc12
inactive: max response (CRL-7250) 0.275% | max response (HaCat [1]) -2.45% | max response (KB-3-1) -7.03% | outcome (NIH3T3 [2]) | Potency (NIH3T3 [4]) | Potency (C33A) | Potency (CAOV3) | Potency (CASKI) | Potency (Es-2) | Potency (HeLa) | Potency (Hek293T) | Potency (JEG-3) | Potency (OV90) | Potency (PA-1)
